# Compound activity from PubChem BioAssay.
# A selection: hits, their analogues and other compounds. The true share with any hit is near 3.7%.
# Rce1 inh: yeast Rce1p protease inhibitors, primary screen, biochemical, fluorescence, cell-free homogeneous; yeast membranes, quenched prenylated peptide cleavage fluorescence; calls only; 290,000 tested, 0.27% active; AID 2563, 2010;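 active = fall in fluorescence gain of 50% or more versus controls, with final raw signal at or below 3038400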;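 note: plate controls were neutral control wells for no effect and wells lacking membranes for full effect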
# Target sequence (Q03530 whole entry, looked up): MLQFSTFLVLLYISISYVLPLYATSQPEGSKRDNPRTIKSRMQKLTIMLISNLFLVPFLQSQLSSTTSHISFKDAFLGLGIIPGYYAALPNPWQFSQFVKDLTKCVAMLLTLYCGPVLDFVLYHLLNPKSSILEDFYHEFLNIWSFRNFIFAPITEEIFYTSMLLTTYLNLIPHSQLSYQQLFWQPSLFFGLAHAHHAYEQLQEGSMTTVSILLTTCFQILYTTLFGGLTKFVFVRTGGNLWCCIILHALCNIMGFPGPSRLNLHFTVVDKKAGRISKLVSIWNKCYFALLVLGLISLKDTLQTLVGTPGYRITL
# tim10-1 inh: growth inhibitors of tim10-1 mutant yeast, primary screen, luminescence, uHTS; AID 463190, 2010; inhibition, % at 20 µM; 330,000 tested, 2.2% active; S. cerevisiae tim10-1 ts strain growth, BacTiter-Glo, 24 h;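 active = inhibition of at least 40%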;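 note: mutant grown at 25 °C; 0% = DMSO wells with yeast and 100% = wells holding no yeast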
# PfHsp90 set2: growth inhibition of PfHsp90-expressing yeast, primary screen, antimalarial PfHsp90 inhibitor project, S. cerevisiae, BacTiter-Glo luminescence, single point, set 2 | 310,000 tested, 0.32% active | inhibition, % at 9.4 µM | BacTiter-Glo ATP, 48 h; yeast lacking PDR1 and PDR3 efflux regulators;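 active = every replicate shows inhibition above about 80%, whatever the replicate mean, limit read from the data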;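 note: 0% = DMSO neutral controls and 100% = 20 µM radicicol positive controls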
# tim23-1 inh: growth inhibitors of tim23-1 mutant yeast, primary screen, luminescence, uHTS. inhibition, % at 20 µM. 330,000 tested, 1.3% active. S. cerevisiae tim23-1 growth, BacTiter-Glo luminescence, 24 h;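 active = growth inhibition of the mutant yeast at or above 50%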;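 note: temperature-sensitive mutant grown at 25 °C; plate controls were DMSO-treated mutant yeast for no effect and medium wells lacking yeast for full effect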
# TIM10 inh: growth inhibitors of isogenic TIM10 control yeast, primary screen, counter-screen for tim10-1 yeast inhibitor project, luminescence, uHTS | 330,000 tested, 1.4% active | S. cerevisiae TIM10 strain growth, BacTiter-Glo luminescence, 24 h | inhibition, % at 10 µM;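 active = inhibition of 40% or more at the single tested concentration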;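 note: wild-type TIM10 isogenic control strain grown at permissive 25 °C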
# TIM10 conf: growth inhibitors of wild-type TIM10 yeast, confirmation, counter-screen for tim10-1 synthetic lethality project, single concentration, luminescence, S. cerevisiae. shares compounds with TIM10 inh. 4,600 tested, 63% active. inhibition, % at 10 µM. S. cerevisiae tim10 strain growth, BacTiter-Glo luminescence, 24 h;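 active = inhibition of yeast growth at or above a set limit in either of two replicates at 10 µM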;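 note: this counterscreen used the strain with wild-type TIM10; 0% = yeast with DMSO and 100% = medium wells lacking yeast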
# Numbers without * were called inactive; i = inactive; nt = no result given.
SMILES,Rce1 inh,tim10-1 inh,PfHsp90 set2,tim23-1 inh,TIM10 inh,TIM10 conf
CC(C)Cn1c(-c2ccccc2F)n[nH]c1=S,i,17,nt,12,2,nt
O=C(Nc1ccc2c(c1)oc1ccccc12)c1ccc2c(c1)OCO2,i,3,nt,8,40*,12
CC(C)(C)C(=O)/C(=C\c1ccc([N+](=O)[O-])cc1)n1cncn1,i,36,nt,-57,61*,-22
O=C(Nc1cccs1)NC1CCCC1,i,21,15,29,12,nt
Cc1nc2c(ccc3nc(NC(=O)c4ccc(S(=O)(=O)N(C)C)cc4)sc32)s1,i,8,21,5,6,nt
CCCCCCCCCCOC(=O)Cn1c(COc2cccc(C)c2)[n+](C)c2ccccc21,i,28,105*,7,51*,34*
CC(C)c1ccc(NC(=O)Cc2c(C(=O)O)n(C)c3ccccc23)cc1,i,-4,-7,16,13,nt
Cc1ccc(Nc2cc(C(=O)NCCCN3CCOCC3)c3ccccc3n2)cc1C,i,19,-14,-2,5,nt
CCCCCCOC(=O)Sc1nc2ccccc2o1,i,-19,128*,38,77*,72*
CCOC(=O)c1cc(C(=O)c2cccs2)n2ccc(C(C)=O)cc12,i,16,-10,4,50*,36*
Cc1ccc(C)c(NC(=S)N/N=C/C(C)c2ccccc2)c1 (stereo not given),i,38,-6,26,49*,26
COCCn1c(N)c(N(Cc2ccccc2)C(=O)c2cc(=O)[nH]c3ccccc23)c(=O)[nH]c1=O,nt,-9,7,-7,41*,-18
Cn1c(-c2ccccc2)n[nH]c1=S,i,-1,-1,5,7,nt
CC(=O)N1c2ccc(S(=O)(=O)N3CCCC(C(=O)NCc4ccccc4)C3)cc2CC1C (stereo not given),i,-1,21,-14,1,nt
OCC(CO)(CO)N=Cc1c(O)ccc2ccccc12,i,14,6,20,-5,nt
O=C(c1ccc(Oc2ccc([N+](=O)[O-])cc2)cc1)N1CCCCCC1,i,29,14,34,5,nt
O=C(/C=C/c1ccccc1)NNc1ccc(Cl)cc1,i,-19,36,8,44*,48*
CCCCOc1ccc(/C=C(\C#N)C(=O)NC2CC2)cc1,i,18,nt,25,21,nt
O=c1[nH]cnc2c1c(-c1ccccc1)cn2-c1ccc(Br)cc1,i,31,-91,43,42*,38*
COC(=O)C1=C(C)N(c2ccc(C(=O)OC)cc2)C(=O)C1,i,33,nt,9,9,nt
O=C(N/N=C\C=C\c1ccco1)c1cc(-c2ccc3ccccc3c2)n[nH]1,i,16,10,8,52*,40*
CC(=O)Nc1ccc(-c2cn3ccsc3n2)cc1,i,-14,-18,7,4,nt
COc1ccc(N2CCN(C(=O)CC34CC5CC(CC(C5)C3)C4)CC2)c([N+](=O)[O-])c1,i,18,21,32,29,nt
COc1cc(OC)cc(C(=O)NCc2nc(-c3ccccc3)no2)c1,i,-2,21,5,91*,-23
O=[N+]([O-])c1ccc(Sc2nc3ccccc3o2)c([N+](=O)[O-])c1,i,19,nt,-183,47*,68*
SMILES,Rce1 inh,tim10-1 inh,PfHsp90 set2,tim23-1 inh,TIM10 inh,TIM10 conf
COc1ccc(Nc2nc(Cl)c(C=O)s2)cc1,i,29,nt,44,46*,18
Cc1ccccc1Cn1c(Cc2ccccc2)nc2ccccc21,i,36,nt,46,42*,45*
CC12CCC(c3nnc(SCC(=O)Nc4cccc5ccccc45)nc31)C2(C)C (stereo not given),i,36,-7,38,46*,24
Cc1ccccc1OCCSc1nc2ncnc(N)c2[nH]1,i,-2,nt,-3,1,nt
CC(=O)N(c1ccc(Cl)cc1)c1cn(C(C)=O)c2ccccc12,i,16,nt,0,25,nt
CC(C)(C)C(=O)NC(=S)Nc1ccc(F)cc1,i,19,0,20,7,nt
O=C1CC(NS(=O)(=O)c2ccccc2F)CN1c1ccc2c(c1)OCCO2 (stereo not given),i,-9,nt,-1,-6,nt
Cc1ccc(OCc2cc(C(=O)N(C)Cc3cnn(-c4ccccc4C)c3)no2)cn1,i,27,2,19,15,nt
CC(=O)c1cc2c(cc1N/C(=N/S(=O)(=O)c1ccc(C)cc1)c1ccc(Cl)cc1)OCO2,i,24,17,21,23,nt
COc1cccc(CN(C)C(=S)Nc2ccc(C)c(C)c2)c1,i,30,nt,9,46*,3
CC1(c2ccccc2)NC(=O)N(CC(=O)NCC2CCCO2)C1=O (stereo not given),nt,5,1,13,12,nt
Clc1ccc(Cn2ccc(-c3ccc4c(c3)OCO4)n2)cc1Cl,i,26,nt,25,40*,40*
Cn1c(SCc2ccccc2)nnc1-c1cnccn1,i,21,-14,-1,13,nt
O=C1CC(c2ccc(F)c(Br)c2)C2=C(CCCC2=O)N1 (stereo not given),i,2,11,14,1,nt
Cc1cccc(-n2c(-c3csc(C)c3C)n[nH]c2=S)c1,i,39,-35,28,44*,-20
Cc1ccc(N=Cc2cc(Cc3ccccc3Cl)cc([N+](=O)[O-])c2O)c(O)c1,i,36,111*,40,52*,34*
O=C(Nc1nc(-c2cccs2)cs1)c1cccc(S(=O)(=O)N2CCCCC2)c1,nt,28,23,31,42*,31*
CC(=O)Nc1ccc(/C=C(\C#N)C(=O)NC2CCCCC2C)cc1 (stereo not given),i,38,0,47,68*,45*
CC(=O)c1cc(CN2CCN(C3CCN(C(C)C)CC3)C(CCO)C2)cs1 (stereo not given),i,-3,12,-5,3,nt
